# Screening data from PubChem BioAssay.
# Only some compounds are listed: those with a hit (about 1.9% of all), similar ones and a draw of the others.
# RecA splice inh – Mtb RecA intein splicing inhibitors, primary screen, biochemical, fluorescence, HTS; Protein RecA (Mycobacterium tuberculosis (strain ATCC 25618 / H37Rv)), P9WHJ3; cell-free RecA intein splicing; inhibition, % (no concentration beside the values); 290,000 tested, 0.75% active; AID 2221, 2009; in the data active = inhibition above about 30%;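 note: 0% = vehicle wells and 100% = reference inhibitor control wells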
# Target sequence (P9WHJ3 whole entry, looked up, canonical isoform): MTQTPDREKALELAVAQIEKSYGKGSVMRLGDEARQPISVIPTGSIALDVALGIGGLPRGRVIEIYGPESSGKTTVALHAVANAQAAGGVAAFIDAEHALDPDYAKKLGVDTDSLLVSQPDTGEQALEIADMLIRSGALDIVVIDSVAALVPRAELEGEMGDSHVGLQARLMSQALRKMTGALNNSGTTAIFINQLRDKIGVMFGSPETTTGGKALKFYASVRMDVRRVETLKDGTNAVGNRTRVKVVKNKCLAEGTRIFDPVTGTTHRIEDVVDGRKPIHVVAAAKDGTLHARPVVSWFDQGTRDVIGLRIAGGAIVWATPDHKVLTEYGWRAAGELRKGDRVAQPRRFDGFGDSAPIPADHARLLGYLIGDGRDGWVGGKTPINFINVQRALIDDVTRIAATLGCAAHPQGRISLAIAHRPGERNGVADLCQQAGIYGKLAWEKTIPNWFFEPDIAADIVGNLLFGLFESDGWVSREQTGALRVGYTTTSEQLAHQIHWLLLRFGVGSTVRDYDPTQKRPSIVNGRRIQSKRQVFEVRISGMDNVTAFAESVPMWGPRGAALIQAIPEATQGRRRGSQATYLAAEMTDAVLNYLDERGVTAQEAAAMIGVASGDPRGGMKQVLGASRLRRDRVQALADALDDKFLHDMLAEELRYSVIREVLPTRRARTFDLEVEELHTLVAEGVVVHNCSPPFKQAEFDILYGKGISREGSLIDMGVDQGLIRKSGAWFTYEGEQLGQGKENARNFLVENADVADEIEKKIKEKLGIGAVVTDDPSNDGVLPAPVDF
# BJeLR viability – MLPCN primary cell-based screen for lethality selective to Ras in HRASV12 cells; 300,000 tested, 0.17% active; inhibition, % (test concentration not listed); BJeLR (HRASV12) viability, CellTiter-Glo ATP luminescence, 48 h; in the data active = inhibition above about 50%
# PfHsp40 yeast – rescue of yeast from PfHsp40 toxicity, primary screen, S. cerevisiae, ATP luminescence. S. cerevisiae expressing PfHsp40, growth rescue. growth rescue, % at 12.5 µM. 340,000 tested, 0.68% active; in the data active = growth rescue above about 28%, passing the limit was not always enough;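 note: yeast W303a lacking pdr1 and pdr3 grown in galactose medium; growth measured after three days at 30 °C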
# SSB-PriA inh – inhibitors of Klebsiella pneumoniae PriA binding to SSB C-terminal tail, primary screen, biochemical, AlphaScreen; AlphaScreen SSBct-PriA binding, biotinylated peptide; inhibition, % at 33 µM; 430,000 tested, 0.6% active; in the data active = inhibition mostly above about 37%, no sharp cut-off; inactive = mostly below about 20%;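 note: plate controls were negative control peptide for no effect and reference peptide for full effect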
# PrP 5UTR inh – inhibition of PrP 5' UTR reporter expression | cell-based PrP 5' UTR mRNA reporter, plate reader | inhibition, % (test concentration not listed) | 340,000 tested, 0.35% active; in the data active = inhibition above about 52%; note: 0 = median of the neutral control wells
# PrPC surface inh – inhibitors of human cell surface prion protein PrPC, primary screen, cell-based, TR-FRET. Major prion protein (Homo sapiens), P04156. TR-FRET read-out. inhibition, % at 13.8 µM. 370,000 tested, 0.43% active. AID 720596, 2013; in the data active = inhibition above about 24%; note: 0% = median of the test wells and 100% = reference compound wells
# * = called active by the depositor; i = inactive; nt = no result given.
SMILES,RecA splice inh,BJeLR viability,PfHsp40 yeast,SSB-PriA inh,PrP 5UTR inh,PrPC surface inh
O=C(CCO)c1ccc(O)cc1,-4,11,13,-5,-6,-3
COc1cc(C=NNC(=O)CC#N)ccc1OC/C=C/c1ccccc1,nt,nt,nt,68*,nt,nt
Cn1cnc([N+](=O)[O-])c1Sc1ccncn1,nt,nt,nt,nt,nt,-3
Cc1cccc(C(=O)O/N=C(\N)Cc2cccc3ccccc23)c1,14,5,300*,i,-24,nt
CC1CCCC(C)N1C(=O)Nc1c[nH]c2ccccc12 (stereo unspecified),nt,nt,nt,8,nt,nt
CCc1ccc(S(=O)(=O)/N=C2/C=C(Sc3ncn[nH]3)C(=O)c3ccccc32)cc1,nt,nt,179*,nt,-18,nt
N#Cc1nc(COc2ccc(-c3ccccc3)cc2)oc1N1CCCC1,nt,nt,nt,54*,nt,nt
Cc1cccc(NC(=O)NNC(=O)c2cc3ccccc3cc2O)c1C,-14,-11,-1,-6,-26,-5
O=C(Nc1ccc(OC(F)F)cc1)c1cccs1,nt,nt,nt,-17,nt,nt
CC1CCC2C(=O)N(c3ccc(NC4CCN(Cc5ccccc5)CC4)c([N+](=O)[O-])c3)C(=O)C2C1 (stereo unspecified),-1,5,-1,43*,7,-21
Cc1ccc(O)c(CP(=O)(c2ccccc2)c2ccccc2)c1,-1,7,0,-3,-11,4
O=[N+]([O-])c1cccc(-c2csc(=Nc3ccccc3)n2N2CCOCC2)c1,nt,nt,nt,64*,nt,nt
CCN(CC)C(=O)CSc1nc(O)c(Cc2ccccc2)c(=O)n1-c1ccc(C)cc1,0,7,0,-2,-12,2
O=[N+]([O-])c1nn(-c2ccccc2)n(O)c1=NC1CCCCCC1,nt,nt,nt,64*,nt,nt
O=C(CS(=O)(=O)c1ccc(F)cc1)NCCS(=O)(=O)c1ccccc1,-1,0,-1,58*,-9,-1
CC(=O)Nc1ccc(SCC(=O)Nc2cc(C)no2)nn1,nt,nt,nt,-1,nt,nt
COc1cc2c(=O)n(CC3CCCO3)c(=O)n(CC(=O)Nc3ccc(F)cc3F)c2cc1OC (stereo unspecified),-1,-12,0,104*,-4,-3
Cn1nc(CNC(=O)c2ccc(S(=O)(=O)N3CCOCC3)cc2)cc1-c1cccs1,nt,nt,nt,-1,nt,nt
COC(=O)C1=C(C)N(Cc2ccccc2)C(=NCCc2c[nH]c3ccccc23)N[C@H]1c1ccccc1,nt,nt,0,47*,1,nt
Cc1cc(F)ccc1S(=O)(=O)N(C(=O)c1ccncc1)c1ccc(OC(=O)c2ccncc2)cc1,31*,-8,422*,-4,-16,6
COc1cccc(OC)c1C(=O)NCc1sc2nc(-c3ccc(F)cc3)cn2c1C,nt,nt,nt,-10,nt,nt
O=C(CSc1cccc2cccnc12)Nc1cc(Cl)cc(Cl)c1,nt,nt,nt,57*,nt,nt
CN(C)c1nc(SCc2ccccc2Cl)nc2c1CCCC2,11,4,155*,-38,3,nt
Cc1ccc(N=Nc2ccc(O)cc2)c(Br)c1,17,20,201*,45,-38,3
CS(=O)(=O)N1CCN(C(=O)c2csc(Nc3ccccc3)n2)CC1,nt,nt,nt,-17,nt,nt
SMILES,RecA splice inh,BJeLR viability,PfHsp40 yeast,SSB-PriA inh,PrP 5UTR inh,PrPC surface inh
COc1nc(NC(C)C)nc(N(C#N)CN2C(=O)c3ccccc3S2(=O)=O)n1,61*,-12,3,-10,-2,-3
Cc1cccc(C(C)C)c1NC(=O)/C(C#N)=C/c1ccc(Cl)cc1,nt,nt,nt,11,nt,nt
Nc1nc(N)c2cc(Sc3ccc4ccccc4c3)ccc2n1,8,60*,nt,9,nt,-2
COc1ccccc1-c1nc(C#N)c(N2CCN(Cc3ccccc3)CC2)o1,7,0,2,41*,-11,7
CC(=O)Nc1ccc(NC2=CC(=O)c3ccccc3C2=O)cc1,23,5,0,6,-78,-9
COc1cccc2sc(N3CC(C(=O)O)C3)nc12,nt,nt,nt,-13,nt,nt
COC(=O)c1ccc(C(=O)Nc2cnn(C3CCOCC3)c2)cc1,nt,nt,nt,-21,nt,nt
COc1ccc2sc(N(CCCN3CCOCC3)C(=O)c3cccc([N+](=O)[O-])c3)nc2c1,nt,nt,nt,47*,nt,nt
CCN1C(=O)C(C)(C)COc2ccc(NC(=O)c3cccc(OC)c3)cc21,nt,nt,nt,22,nt,nt
CCCc1c(C)c2c(C)[nH]nc2oc1=O,41*,-4,1,-4,-23,0
CCc1cccc2sc(N(CCCn3ccnc3)C(=O)c3cccc(OC)c3OC)nc12,nt,nt,nt,42*,nt,nt
NCCc1nccs1,nt,nt,nt,-5,nt,nt
CC1=CC(C)(C)Nc2ccc(OC(=O)C(C)N3C(=O)c4ccccc4C3=O)cc21 (stereo unspecified),-16,0,5,43*,-12,-7
C=CCNC(=S)NNC(=O)c1ccccn1,nt,nt,nt,148*,nt,nt
CC1=C(C(=O)OC2CCCC2)C(c2coc3ccccc3c2=O)C2=C(CC(C)(C)CC2=O)N1 (stereo unspecified),0,4,93*,-8,nt,-5
CCOC(=O)Cc1c(C)c2c(C)[nH]nc2oc1=O,39*,1,1,1,-11,1
Cc1ncsc1C(=O)NCc1cccnc1-c1ccsc1,nt,nt,nt,-14,nt,nt
c1ccc(-c2cn(C[C@H]3CC[C@H](Cn4cc(-c5ccccn5)nn4)O3)nn2)nc1,-1,-1,0,109*,-21,2
COCc1[nH]nc2c1C(c1ccc(OC)cc1)C(C#N)=C(N)O2 (stereo unspecified),58*,13,-1,1,-14,-2
CCOC(=O)c1c(C)nc2c(c1-c1ccccc1)C(=O)c1ccccc1-2,-5,1,0,19,5,-2
COc1cc(CNc2ccc3[nH]c(=O)[nH]c3c2)ccc1OCc1ccccc1,-3,-3,-1,41*,-44,3
CCc1ccccc1NC(=O)CSc1nc2c(sc(=S)n2-c2ccccc2)c(=O)[nH]1,nt,nt,nt,-8,nt,nt
CC(NC(=S)NCc1ccc(F)cc1)C12CC3CC(CC(C3)C1)C2 (stereo unspecified),0,-7,157*,-25,-25,4
C=CCSc1nsc(NC(=O)Nc2ccc(F)cc2)n1,5,21,-1,-8,-11,37*
COc1ccc(-c2nc(C#N)c(N3CCN(C)CC3)o2)cc1,nt,nt,nt,54*,nt,nt
SMILES,RecA splice inh,BJeLR viability,PfHsp40 yeast,SSB-PriA inh,PrP 5UTR inh,PrPC surface inh
O=C(O)c1ccc(NN=C/C=C/c2ccccc2[N+](=O)[O-])cc1,nt,nt,nt,17,nt,nt
O=C(Nc1scc(-c2ccccc2)c1C(=O)O)c1ccccc1Cl,-2,-7,1,0,-2,4
CC1(c2ccccc2)NC(=O)N(CC(=O)Nc2nc(-c3ccccn3)cs2)C1=O (stereo unspecified),0,-11,0,75*,-5,4
Cc1cc(N)nc(N2CCC(O)CC2)n1,nt,nt,nt,-6,nt,nt
N#CC(NC(=O)c1ccccc1)=C(Br)Br,nt,nt,nt,-2,nt,nt
COc1ccc(/C=C2\SC(=S)N(CCC(=O)NCCCn3ccnc3)C2=O)cc1,16,4,0,13,-16,-10
